The values below come from paper PMC7862700, “An all-to-all approach to the identification of sequence-specific readers for epigenetic DNA modifications on cytosine”.

Holding throughout (assay): DAPPL (digital affinity profiling via proximity ligation, sequencing); 10 mM Tris-HCl pH 7.5, 50 mM NaCl, 1 mM DTT, 4% glycerol, room temperature, 30 min; GST-TFs on glutathione beads, 16-mer random dsDNA library, 0.1% formaldehyde crosslink after washing; high values mean tight binding
The target of one test is T1, FEV (Homo sapiens, UniProt Q99581 1-238).
T1 sequence: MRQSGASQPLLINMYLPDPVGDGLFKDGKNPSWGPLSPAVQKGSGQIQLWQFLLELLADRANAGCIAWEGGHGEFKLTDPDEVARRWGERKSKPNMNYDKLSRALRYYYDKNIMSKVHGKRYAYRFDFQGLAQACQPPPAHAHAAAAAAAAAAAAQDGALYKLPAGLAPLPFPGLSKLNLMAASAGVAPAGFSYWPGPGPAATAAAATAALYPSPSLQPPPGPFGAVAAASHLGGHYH
The conditions noted are these: protein: recombinant; tags: N-terminal GST; dsDNA, one strand shown. The method in brief: (§1)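 Pools of DNA-barcoded human transcription factors, expressed in yeast as GST fusions on glutathione beads and combined with a tag-only sample, were incubated with 200 nmole of a 16-mer random double-stranded DNA library. Incubation took 30 min at room temperature in Tris/NaCl/DTT/glycerol buffer and was followed by washing, 0.1% formaldehyde crosslinking, proximity ligation (BsaI/T4 ligase, 1 h, 37 °C), PCR amplification and sequencing on an Illumina NextSeq500. Binding signal is the ratio of a hexamer's read frequency for a factor to its frequency for the tag-only sample.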

A further test has as its target ETV5 (Homo sapiens, UniProt P41161 1-510). The conditions noted are these: protein: recombinant; tags: N-terminal GST; dsDNA, one strand shown. The method, boiled down: as §1
In the next test the target is HSF1 (Homo sapiens, UniProt Q00613 1-529). The conditions noted are these: protein: recombinant; tags: N-terminal GST; chain copies: 3; dsDNA, one strand shown. The method, boiled down:
as §1

A further test addresses T2, SPIC (Homo sapiens, UniProt Q8N5J4 1-248).
T2 sequence: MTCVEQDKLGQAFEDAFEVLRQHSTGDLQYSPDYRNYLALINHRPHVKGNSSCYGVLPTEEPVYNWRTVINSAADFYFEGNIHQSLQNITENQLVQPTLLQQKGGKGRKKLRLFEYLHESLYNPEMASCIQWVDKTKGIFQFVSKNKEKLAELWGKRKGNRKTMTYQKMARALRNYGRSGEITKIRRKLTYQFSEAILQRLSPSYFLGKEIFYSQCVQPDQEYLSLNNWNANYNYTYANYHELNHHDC
The conditions noted are these: protein: recombinant; tags: N-terminal GST; dsDNA, one strand shown. The method, boiled down: as §1

The target in another test is ELF4 (Homo sapiens, UniProt Q99607 1-663). The conditions noted are these: protein: recombinant; tags: N-terminal GST; dsDNA, one strand shown. The method, boiled down: as §1
Sequence of ELF4 (Q99607 whole entry): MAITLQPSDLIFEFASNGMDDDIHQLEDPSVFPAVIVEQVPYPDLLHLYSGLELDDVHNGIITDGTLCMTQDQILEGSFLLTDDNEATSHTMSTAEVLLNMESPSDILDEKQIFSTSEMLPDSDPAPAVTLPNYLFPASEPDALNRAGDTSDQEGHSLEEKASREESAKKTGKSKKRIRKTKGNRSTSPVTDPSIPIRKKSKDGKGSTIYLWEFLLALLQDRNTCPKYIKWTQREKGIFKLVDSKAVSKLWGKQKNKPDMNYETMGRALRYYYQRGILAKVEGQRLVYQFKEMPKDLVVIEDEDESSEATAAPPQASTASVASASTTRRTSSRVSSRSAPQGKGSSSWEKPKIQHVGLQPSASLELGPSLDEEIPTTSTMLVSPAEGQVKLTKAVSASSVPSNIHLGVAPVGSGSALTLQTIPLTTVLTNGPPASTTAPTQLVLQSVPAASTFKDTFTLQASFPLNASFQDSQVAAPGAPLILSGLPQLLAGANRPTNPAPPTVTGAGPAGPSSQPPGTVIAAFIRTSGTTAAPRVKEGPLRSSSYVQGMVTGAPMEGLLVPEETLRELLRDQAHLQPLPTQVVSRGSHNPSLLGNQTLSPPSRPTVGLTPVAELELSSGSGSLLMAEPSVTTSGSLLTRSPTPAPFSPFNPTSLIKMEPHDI
In a further test the target is T3, ELK4 (Homo sapiens, UniProt P28324-2 1-405).
T3 sequence: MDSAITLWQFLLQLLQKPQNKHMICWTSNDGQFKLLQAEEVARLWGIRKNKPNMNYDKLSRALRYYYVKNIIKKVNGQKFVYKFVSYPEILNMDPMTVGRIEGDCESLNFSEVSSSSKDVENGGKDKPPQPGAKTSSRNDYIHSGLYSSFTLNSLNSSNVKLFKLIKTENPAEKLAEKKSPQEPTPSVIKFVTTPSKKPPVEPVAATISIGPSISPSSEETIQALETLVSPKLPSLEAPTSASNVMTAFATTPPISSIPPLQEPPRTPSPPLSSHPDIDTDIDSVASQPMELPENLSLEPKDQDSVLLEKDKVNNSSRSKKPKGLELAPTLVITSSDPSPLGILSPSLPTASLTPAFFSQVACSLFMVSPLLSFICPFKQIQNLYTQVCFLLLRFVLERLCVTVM
The conditions noted are these: protein: recombinant; tags: N-terminal GST; dsDNA, one strand shown. The method, boiled down: as §1

The target of another test is T4, ETV2 (Homo sapiens, UniProt O00321 1-342).
T4 sequence: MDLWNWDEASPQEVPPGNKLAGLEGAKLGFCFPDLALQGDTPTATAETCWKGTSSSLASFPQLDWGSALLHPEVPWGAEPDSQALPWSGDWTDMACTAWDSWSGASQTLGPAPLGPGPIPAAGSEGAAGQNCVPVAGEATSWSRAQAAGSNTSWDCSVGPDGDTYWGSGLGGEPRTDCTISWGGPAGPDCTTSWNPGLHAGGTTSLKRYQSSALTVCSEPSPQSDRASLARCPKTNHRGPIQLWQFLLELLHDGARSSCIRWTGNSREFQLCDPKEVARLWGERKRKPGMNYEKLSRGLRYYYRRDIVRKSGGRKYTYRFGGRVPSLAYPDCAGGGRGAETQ
The conditions noted are these: protein: recombinant; tags: N-terminal GST; dsDNA, one strand shown. The method in brief:
as §1

The target of the next test is T5, ELF3 (Homo sapiens, UniProt P78545 1-371).
T5 sequence: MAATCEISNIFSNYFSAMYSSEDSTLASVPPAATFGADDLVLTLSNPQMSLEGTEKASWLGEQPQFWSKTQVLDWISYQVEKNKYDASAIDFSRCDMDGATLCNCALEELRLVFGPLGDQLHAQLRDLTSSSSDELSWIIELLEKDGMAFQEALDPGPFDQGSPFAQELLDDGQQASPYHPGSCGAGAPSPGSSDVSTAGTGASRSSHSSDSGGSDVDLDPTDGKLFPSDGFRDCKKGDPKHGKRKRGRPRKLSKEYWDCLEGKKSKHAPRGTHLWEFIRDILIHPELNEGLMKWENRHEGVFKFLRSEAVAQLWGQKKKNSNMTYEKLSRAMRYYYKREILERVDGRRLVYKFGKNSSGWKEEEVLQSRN
The conditions noted are these: protein: recombinant; tags: N-terminal GST; dsDNA, one strand shown. The method, boiled down: as §1

For a further test, the target named is CRX (Homo sapiens, UniProt O43186 1-299). The conditions noted are these: protein: recombinant; tags: N-terminal GST; dsDNA, one strand shown. The method, boiled down:
as §1

For another test, the target named is ETV1 (Homo sapiens, UniProt P50549 1-477). The conditions noted are these: protein: recombinant; tags: N-terminal GST; dsDNA, one strand shown. The method in brief:
as §1

Another test concerns the target T6, ERF (Homo sapiens, UniProt P50548 1-548).
T6 sequence: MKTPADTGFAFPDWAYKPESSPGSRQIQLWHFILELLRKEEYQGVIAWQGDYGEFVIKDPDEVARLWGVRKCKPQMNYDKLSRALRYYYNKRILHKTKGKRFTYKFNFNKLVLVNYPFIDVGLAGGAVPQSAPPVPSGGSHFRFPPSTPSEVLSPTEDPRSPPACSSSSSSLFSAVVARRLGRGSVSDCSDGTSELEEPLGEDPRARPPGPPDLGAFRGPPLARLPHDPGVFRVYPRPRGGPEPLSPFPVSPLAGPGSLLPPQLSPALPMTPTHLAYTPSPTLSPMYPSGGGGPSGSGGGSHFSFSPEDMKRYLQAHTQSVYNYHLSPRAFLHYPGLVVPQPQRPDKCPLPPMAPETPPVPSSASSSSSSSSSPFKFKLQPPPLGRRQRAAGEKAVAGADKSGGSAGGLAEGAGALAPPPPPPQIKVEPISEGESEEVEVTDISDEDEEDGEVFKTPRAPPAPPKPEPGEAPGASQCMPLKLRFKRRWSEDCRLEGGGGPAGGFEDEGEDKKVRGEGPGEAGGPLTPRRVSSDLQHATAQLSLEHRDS
The conditions noted are these: protein: recombinant; tags: N-terminal GST; dsDNA, one strand shown. The method in brief: as §1

The next test addresses T7, ETV3L (Homo sapiens, UniProt Q6ZN32 1-361).
T7 sequence: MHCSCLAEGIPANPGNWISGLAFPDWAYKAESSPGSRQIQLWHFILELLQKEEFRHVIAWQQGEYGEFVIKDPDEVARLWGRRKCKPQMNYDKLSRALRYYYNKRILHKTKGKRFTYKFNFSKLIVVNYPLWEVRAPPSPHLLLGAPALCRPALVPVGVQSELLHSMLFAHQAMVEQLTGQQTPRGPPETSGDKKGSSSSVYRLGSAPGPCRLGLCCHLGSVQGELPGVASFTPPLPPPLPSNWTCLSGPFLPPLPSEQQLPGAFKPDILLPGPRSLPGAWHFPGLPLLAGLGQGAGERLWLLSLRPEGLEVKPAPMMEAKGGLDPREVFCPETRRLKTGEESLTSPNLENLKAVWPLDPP
The conditions noted are these: protein: recombinant; tags: N-terminal GST; dsDNA, one strand shown. The method in brief: as §1

The target in another test is T8, ETS2 (Homo sapiens, UniProt P15036 1-469).
T8 sequence: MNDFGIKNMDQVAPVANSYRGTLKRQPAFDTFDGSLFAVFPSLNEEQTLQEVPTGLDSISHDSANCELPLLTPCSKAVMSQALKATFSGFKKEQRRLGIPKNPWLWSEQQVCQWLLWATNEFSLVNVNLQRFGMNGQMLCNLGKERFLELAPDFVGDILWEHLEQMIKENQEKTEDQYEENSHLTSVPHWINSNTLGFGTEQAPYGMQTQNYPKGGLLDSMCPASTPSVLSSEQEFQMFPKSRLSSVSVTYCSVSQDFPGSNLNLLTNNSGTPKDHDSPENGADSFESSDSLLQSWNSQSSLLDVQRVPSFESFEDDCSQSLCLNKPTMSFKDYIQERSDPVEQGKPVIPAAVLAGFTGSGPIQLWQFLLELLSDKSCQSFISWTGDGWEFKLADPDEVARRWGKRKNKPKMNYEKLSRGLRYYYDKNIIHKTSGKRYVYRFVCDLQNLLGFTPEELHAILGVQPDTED
The conditions noted are these: protein: recombinant; tags: N-terminal GST; dsDNA, one strand shown. The method, boiled down: as §1

Another test has as its target T9, SPDEF (Homo sapiens, UniProt O95238 1-335).
T9 sequence: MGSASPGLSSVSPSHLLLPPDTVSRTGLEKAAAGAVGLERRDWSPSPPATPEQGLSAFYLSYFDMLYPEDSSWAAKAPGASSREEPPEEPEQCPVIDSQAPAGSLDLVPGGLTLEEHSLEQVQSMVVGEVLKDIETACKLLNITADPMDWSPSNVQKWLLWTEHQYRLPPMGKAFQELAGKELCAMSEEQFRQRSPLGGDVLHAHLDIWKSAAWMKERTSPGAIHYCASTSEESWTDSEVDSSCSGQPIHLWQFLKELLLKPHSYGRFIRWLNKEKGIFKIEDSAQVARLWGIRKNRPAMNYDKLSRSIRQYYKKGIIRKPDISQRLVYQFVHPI
The conditions noted are these: protein: recombinant; tags: N-terminal GST; dsDNA, one strand shown. The method in brief: as §1

For another test, the target named is T10, ETV7 (Homo sapiens, UniProt Q9Y603 1-341).
T10 sequence: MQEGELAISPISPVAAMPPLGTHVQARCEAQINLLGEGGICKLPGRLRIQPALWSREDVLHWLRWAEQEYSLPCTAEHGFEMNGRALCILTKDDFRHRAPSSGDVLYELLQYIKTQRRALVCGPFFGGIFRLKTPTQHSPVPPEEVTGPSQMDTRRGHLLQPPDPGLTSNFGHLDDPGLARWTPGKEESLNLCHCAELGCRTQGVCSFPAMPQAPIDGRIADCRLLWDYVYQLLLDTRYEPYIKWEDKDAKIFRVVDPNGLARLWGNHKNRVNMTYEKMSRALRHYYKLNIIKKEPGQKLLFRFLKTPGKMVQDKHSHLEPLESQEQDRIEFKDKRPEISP
The conditions noted are these: protein: recombinant; tags: N-terminal GST; dsDNA, one strand shown. The method, boiled down:
as §1

The target of another test is T11, ELF5 (Homo sapiens, UniProt Q9UKW6-2 1-255).
T11 sequence: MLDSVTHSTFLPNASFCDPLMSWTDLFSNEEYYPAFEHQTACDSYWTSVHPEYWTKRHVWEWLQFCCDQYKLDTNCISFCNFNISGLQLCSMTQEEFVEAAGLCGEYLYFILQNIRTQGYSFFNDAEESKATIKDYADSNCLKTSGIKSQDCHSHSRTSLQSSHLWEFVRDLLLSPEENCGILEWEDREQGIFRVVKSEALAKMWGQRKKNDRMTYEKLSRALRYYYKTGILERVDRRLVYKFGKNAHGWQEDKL
The conditions noted are these: protein: recombinant; tags: N-terminal GST; dsDNA, one strand shown. The method in brief:
as §1

The target in the next test is T12, ETV3 (Homo sapiens, UniProt P41162-2 1-143).
T12 sequence: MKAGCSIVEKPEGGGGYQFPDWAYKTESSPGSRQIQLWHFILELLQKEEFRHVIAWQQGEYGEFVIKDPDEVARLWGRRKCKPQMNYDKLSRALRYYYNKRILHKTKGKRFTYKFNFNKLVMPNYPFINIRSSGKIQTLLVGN
The conditions noted are these: protein: recombinant; tags: N-terminal GST; dsDNA, one strand shown. The method, boiled down: as §1

A further test concerns the target ETV6 (Homo sapiens, UniProt P41212 1-452). The conditions noted are these: protein: recombinant; tags: N-terminal GST; dsDNA, one strand shown. The method, boiled down:
as §1

Sequence of ETV1 (P50549 whole entry): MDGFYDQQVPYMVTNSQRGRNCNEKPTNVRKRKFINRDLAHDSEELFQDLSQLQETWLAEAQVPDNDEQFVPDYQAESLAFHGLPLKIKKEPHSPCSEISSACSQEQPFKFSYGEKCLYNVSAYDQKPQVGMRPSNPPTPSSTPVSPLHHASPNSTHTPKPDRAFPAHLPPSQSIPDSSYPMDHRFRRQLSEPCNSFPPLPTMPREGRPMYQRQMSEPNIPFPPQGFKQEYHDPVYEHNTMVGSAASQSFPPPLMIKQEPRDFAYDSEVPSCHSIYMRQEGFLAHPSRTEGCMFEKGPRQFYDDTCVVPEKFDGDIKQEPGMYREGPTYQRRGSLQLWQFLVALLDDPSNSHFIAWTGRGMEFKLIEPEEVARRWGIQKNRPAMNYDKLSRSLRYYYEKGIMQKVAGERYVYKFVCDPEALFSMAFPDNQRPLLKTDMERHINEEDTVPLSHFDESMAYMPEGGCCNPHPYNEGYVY
Sequence of HSF1 (Q00613 whole entry): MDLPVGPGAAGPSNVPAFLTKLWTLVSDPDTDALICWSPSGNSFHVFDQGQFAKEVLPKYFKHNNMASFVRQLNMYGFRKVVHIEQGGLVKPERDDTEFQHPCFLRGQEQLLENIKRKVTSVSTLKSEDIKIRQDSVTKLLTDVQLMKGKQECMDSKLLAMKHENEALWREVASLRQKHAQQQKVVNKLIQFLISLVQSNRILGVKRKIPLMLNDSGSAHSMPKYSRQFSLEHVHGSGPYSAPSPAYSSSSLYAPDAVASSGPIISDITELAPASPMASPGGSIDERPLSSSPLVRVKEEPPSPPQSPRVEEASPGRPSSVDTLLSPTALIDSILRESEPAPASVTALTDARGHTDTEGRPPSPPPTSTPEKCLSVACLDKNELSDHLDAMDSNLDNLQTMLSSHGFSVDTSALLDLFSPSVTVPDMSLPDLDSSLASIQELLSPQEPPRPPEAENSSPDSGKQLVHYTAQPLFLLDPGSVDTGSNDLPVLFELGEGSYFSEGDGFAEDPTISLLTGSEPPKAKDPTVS
Sequence of ETV5 (P41161 whole entry): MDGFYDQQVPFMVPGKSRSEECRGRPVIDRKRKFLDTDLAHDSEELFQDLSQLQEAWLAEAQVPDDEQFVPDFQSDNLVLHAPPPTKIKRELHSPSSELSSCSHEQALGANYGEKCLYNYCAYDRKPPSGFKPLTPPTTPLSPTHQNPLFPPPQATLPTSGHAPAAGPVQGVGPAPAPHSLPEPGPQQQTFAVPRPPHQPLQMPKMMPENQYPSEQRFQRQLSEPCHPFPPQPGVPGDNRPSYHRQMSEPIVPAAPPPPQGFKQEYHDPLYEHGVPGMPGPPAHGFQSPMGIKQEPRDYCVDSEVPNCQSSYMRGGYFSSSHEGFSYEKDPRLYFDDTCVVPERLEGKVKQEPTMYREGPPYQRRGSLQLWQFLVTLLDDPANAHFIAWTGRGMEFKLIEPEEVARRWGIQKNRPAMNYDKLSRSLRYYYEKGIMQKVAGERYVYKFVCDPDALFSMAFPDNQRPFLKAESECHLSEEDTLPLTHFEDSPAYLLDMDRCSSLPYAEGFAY
Sequence of CRX (O43186 whole entry): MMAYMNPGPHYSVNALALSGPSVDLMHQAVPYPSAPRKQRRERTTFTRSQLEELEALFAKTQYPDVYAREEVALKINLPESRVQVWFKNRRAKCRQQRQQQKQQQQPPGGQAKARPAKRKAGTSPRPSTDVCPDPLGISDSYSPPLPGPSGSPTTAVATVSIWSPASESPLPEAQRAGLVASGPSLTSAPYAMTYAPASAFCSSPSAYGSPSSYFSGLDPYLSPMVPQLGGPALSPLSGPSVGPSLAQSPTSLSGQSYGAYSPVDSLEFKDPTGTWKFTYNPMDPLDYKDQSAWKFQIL
Sequence of ETV6 (P41212 whole entry): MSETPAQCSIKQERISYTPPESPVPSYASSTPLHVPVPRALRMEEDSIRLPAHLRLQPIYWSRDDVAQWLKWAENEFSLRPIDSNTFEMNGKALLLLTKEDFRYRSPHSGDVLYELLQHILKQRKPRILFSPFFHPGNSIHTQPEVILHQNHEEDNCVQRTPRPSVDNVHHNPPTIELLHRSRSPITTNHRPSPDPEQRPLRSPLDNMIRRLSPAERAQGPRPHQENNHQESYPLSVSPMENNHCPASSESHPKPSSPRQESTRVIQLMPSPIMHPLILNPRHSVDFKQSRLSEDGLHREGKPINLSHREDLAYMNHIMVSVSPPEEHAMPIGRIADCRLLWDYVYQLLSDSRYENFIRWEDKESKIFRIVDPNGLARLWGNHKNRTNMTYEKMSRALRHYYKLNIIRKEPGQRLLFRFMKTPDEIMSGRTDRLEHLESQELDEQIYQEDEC

With TAAAAT, the binding signal with FEV was 1.14 fold enrichment (6-mer frequency, TF over GST control); with ETV5, 1.22 fold enrichment (6-mer frequency, TF over GST control); in the test with HSF1, 1.48 fold enrichment (6-mer frequency, TF over GST control); with SPIC, 1.19 fold enrichment (6-mer frequency, TF over GST control); with ELF4, 1.2 fold enrichment (6-mer frequency, TF over GST control); with ELK4 it was 1.2 fold enrichment (6-mer frequency, TF over GST control). The binding signal with ETV2 is 1.34 fold enrichment (6-mer frequency, TF over GST control); with ELF3, 1.27 fold enrichment (6-mer frequency, TF over GST control); with CRX, 1.76 fold enrichment (6-mer frequency, TF over GST control); in the test with ETV1, 1.22 fold enrichment (6-mer frequency, TF over GST control); in the test with ERF, 1.22 fold enrichment (6-mer frequency, TF over GST control); in the test with ETV3L, 1.28 fold enrichment (6-mer frequency, TF over GST control). Also, the binding signal is 1.28 fold enrichment (6-mer frequency, TF over GST control) in the test with ETS2; 1.14 fold enrichment (6-mer frequency, TF over GST control) in the test with SPDEF; 1.17 fold enrichment (6-mer frequency, TF over GST control) with ETV7; 1.15 fold enrichment (6-mer frequency, TF over GST control) in the test with ELF5; 1.17 fold enrichment (6-mer frequency, TF over GST control) in the test with ETV3; 1.18 fold enrichment (6-mer frequency, TF over GST control) in the test with ETV6.
